Holding throughout (conditions): modulator concentration 10 µM
Assay [1] relates to RAW-Dual (murine macrophage reporter line). Nature of the assay: NF-kB reporter (SEAP) activity fold change vs agonist alone; higher = enhanced NF-kB activity. The procedure, abridged: (§1)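 Compound reached 10 μM final in each well by pin transfer, onto RAW-Dual murine macrophage reporter cells seeded at 50 000 per well in 384-well plates. After 1 hour at 37 °C, the cells were stimulated overnight with a PRR agonist. SEAP in the supernatant was read with QUANTI-Blue at 620 nm absorbance for NF-κB, and Lucia luciferase was read with QUANTI-Luc luminescence for IRF. Each signal was turned into fold change against the mean agonist-only control on the same plate, and two replicate plates were averaged with propagated errors.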

The test system is the same in assay [2]. Nature of the assay: IRF reporter (Lucia luciferase) activity fold change vs agonist alone; higher = enhanced IRF activity. In a few lines: as §1
Assay [3] shares this test system. Nature of the assay: viability score (confluency relative to resting cells, overnight) (fraction); higher = more viable, active = viable (0.7 or more). In a few lines: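 RAW-Dual macrophages in 384-well plates were treated overnight with compound at 10 μM final. IncuCyte imaging recorded confluency, and IncuCyte software built two confluency masks across every imaged well. The viability score expresses confluency relative to resting cells and was judged against a cutoff, which a compound met only if both masks exceeded 70% of resting cells.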

Setting [4] is: agonist: CpG ODN 1826 0.5 ug/mL.

± gives the standard deviation.

Consider `O=C1C(O)=C(c2ccc([N+](=O)[O-])cc2)C(=O)c2ccccc21`, for which the values for the NF-kB reporter in assay [1] (setting [4]), in assay [1] (agonist: LPS 0.1 ug/mL) and in assay [1] (agonist: MPLA […]) were 0.967 ± 0.065, 1.02 ± 0.1 and 0.905 ± 0.079, respectively. In addition, the IRF reporter in assay [2] (agonist: 3'3'-cGAMP 10 ug/mL) was 0.969 ± 0.038; in assay [2] (agonist: LPS 0.1 ug/mL), 1.53 ± 0.13; in assay [2] (agonist: MPLA […]) it was 1.28 ± 0.23. For the same compound, in assay [3], the viability score is 1 (active).

On to `O=C(c1ccc(S(=O)(=O)N2CCCC2)cc1)N1CC(Nc2ccncn2)C1`, for which the values for the NF-kB reporter in assay [1] (setting [4]), in assay [1] (agonist: LPS 0.1 ug/mL) and in assay [1] (agonist: MPLA […]) were 0.978 ± 0.1, 0.986 ± 0.086 and 0.921 ± 0.057, respectively. The IRF reporter was 0.969 ± 0.071 in assay [2] (agonist: 3'3'-cGAMP 10 ug/mL), 1.23 ± 0.13 in assay [2] (agonist: LPS 0.1 ug/mL) and 1.06 ± 0.095 in assay [2] (agonist: MPLA […]). Also, the viability score in assay [3] is 1 (active).

Regarding `OCCCNCC(O)Cn1c2ccc(Br)cc2c2cc(Br)ccc21` (centres undefined), the NF-kB reporter in assay [1] (setting [4]) worked out at 0.661 ± 0.043; in assay [1] (agonist: LPS 0.1 ug/mL), 0.653 ± 0.057; in assay [1] (agonist: MPLA […]) it was 1.75 ± 0.049. For the same compound, the IRF reporter in assay [2] (agonist: 3'3'-cGAMP 10 ug/mL) is 0.626 ± 0.046; in assay [2] (agonist: LPS 0.1 ug/mL) it was 1.19 ± 0.073; in assay [2] (agonist: MPLA […]) it was 1.91 ± 0.18. The viability score in assay [3] was 0.108 (inactive).

Take `Clc1ccc2c(c1)C(N1CCNCC1)=Nc1ccccc1O2`: the results for the NF-kB reporter in assay [1] (setting [4]), in assay [1] (agonist: LPS 0.1 ug/mL) and in assay [1] (agonist: MPLA […]) were 0.996 ± 0.26, 1.02 ± 0.066 and 0.969 ± 0.07, respectively. The IRF reporter was 0.893 ± 0.03 in assay [2] (agonist: 3'3'-cGAMP 10 ug/mL), 1.2 ± 0.25 in assay [2] (agonist: LPS 0.1 ug/mL) and 1.28 ± 0.13 in assay [2] (agonist: MPLA […]). For the same compound, in assay [3], the viability score is 0.637 (inactive).

Consider `CCc1ccc2nc(NCCCN3CCOCC3)sc2c1`, for which the NF-kB reporter stood at 0.924 ± 0.057 in assay [1] (setting [4]), 1.02 ± 0.083 in assay [1] (agonist: LPS 0.1 ug/mL) and 0.971 ± 0.058 in assay [1] (agonist: MPLA […]). Besides, the IRF reporter in assay [2] (agonist: 3'3'-cGAMP 10 ug/mL) is 0.866 ± 0.04; in assay [2] (agonist: LPS 0.1 ug/mL), 1.19 ± 0.27; in assay [2] (agonist: MPLA […]), 1.3 ± 0.34. Moreover, the viability score in assay [3] was 0.99 (active).

Take `C[C@@H](Oc1cc(-c2cnn(C3CCNCC3)c2)cnc1N)c1c(Cl)ccc(F)c1Cl`: the NF-kB reporter in assay [1] (setting [4]) came out at 0.149 ± 0.026; in assay [1] (agonist: LPS 0.1 ug/mL) it was 0.423 ± 0.2; in assay [1] (agonist: MPLA […]) it was 1.47 ± 0.12. The IRF reporter came out at 0.0546 ± 0.0028 in assay [2] (agonist: 3'3'-cGAMP 10 ug/mL), 0.165 ± 0.074 in assay [2] (agonist: LPS 0.1 ug/mL) and 0.128 ± 0.02 in assay [2] (agonist: MPLA […]). Besides, in assay [3], the viability score was 0.0221 (inactive).

As to `CN(C)c1ccc(C2N(C)c3ccccc3N2C)cc1`, the NF-kB reporter in assay [1] (setting [4]) turned out to be 1.2 ± 0.19; in assay [1] (agonist: LPS 0.1 ug/mL), 1.69 ± 0.13; in assay [1] (agonist: MPLA […]), 2.19 ± 0.2. Besides, the IRF reporter in assay [2] (agonist: 3'3'-cGAMP 10 ug/mL) amounted to 0.939 ± 0.031; in assay [2] (agonist: LPS 0.1 ug/mL) it was 1.88 ± 0.23; in assay [2] (agonist: MPLA […]), 1.94 ± 0.25. The viability score in assay [3] was 0.858 (active).

With `CC(=O)N[C@H]1[C@H]([C@H](O)[C@H](O)CO)OC(C(=O)O)=C[C@@H]1NC(=N)N`, the NF-kB reporter is 1.12 ± 0.27 in assay [1] (setting [4]), 0.945 ± 0.12 in assay [1] (agonist: LPS 0.1 ug/mL) and 1.02 ± 0.066 in assay [1] (agonist: MPLA […]). The IRF reporter in assay [2] (agonist: 3'3'-cGAMP 10 ug/mL) was 0.919 ± 0.04; in assay [2] (agonist: LPS 0.1 ug/mL), 1.3 ± 0.24; in assay [2] (agonist: MPLA […]), 1.08 ± 0.12. Also, the viability score in assay [3] is 1.01 (active).

In the case of `CC(=O)N1CCN(c2ccc(OCC3COC(Cn4ccnc4)(c4ccc(Cl)cc4Cl)O3)cc2)CC1` (centres undefined), the figures for the NF-kB reporter in assay [1] (setting [4]), in assay [1] (agonist: LPS 0.1 ug/mL) and in assay [1] (agonist: MPLA […]) were 0.669 ± 0.058, 1.1 ± 0.085 and 1.08 ± 0.023, respectively. The IRF reporter in assay [2] (agonist: 3'3'-cGAMP 10 ug/mL) amounted to 1.07 ± 0.059; in assay [2] (agonist: LPS 0.1 ug/mL), 1.14 ± 0.12; in assay [2] (agonist: MPLA […]), 1.18 ± 0.11. Moreover, the viability score in assay [3] was 0.92 (active).

On to `CCCCCOC(=O)COc1ccc(S(=O)(=O)c2ccc(OCC(=O)OCCCCC)cc2)cc1`, for which the NF-kB reporter in assay [1] (setting [4]) was 0.959 ± 0.079; in assay [1] (agonist: LPS 0.1 ug/mL), 0.964 ± 0.094; in assay [1] (agonist: MPLA […]), 1.12 ± 0.14. The IRF reporter was 1.02 ± 0.032 in assay [2] (agonist: 3'3'-cGAMP 10 ug/mL), 1.33 ± 0.21 in assay [2] (agonist: LPS 0.1 ug/mL) and 1.61 ± 0.25 in assay [2] (agonist: MPLA […]). Moreover, the viability score in assay [3] was 1.03 (active).

Regarding `O=C1c2ccccc2C(=O)C1c1ccccn1`, the NF-kB reporter amounted to 0.912 ± 0.069 in assay [1] (setting [4]), 1.08 ± 0.087 in assay [1] (agonist: LPS 0.1 ug/mL) and 0.993 ± 0.021 in assay [1] (agonist: MPLA […]). Besides, the IRF reporter in assay [2] (agonist: 3'3'-cGAMP 10 ug/mL) was determined as 0.897 ± 0.055; in assay [2] (agonist: LPS 0.1 ug/mL), 0.976 ± 0.075; in assay [2] (agonist: MPLA […]) it was 0.95 ± 0.091. In assay [3], the viability score is 0.987 (active).

As for `O=c1ccc2cc(O)c(O)cc2o1`, the NF-kB reporter in assay [1] (setting [4]) amounted to 1.34 ± 0.34; in assay [1] (agonist: LPS 0.1 ug/mL), 0.878 ± 0.044; in assay [1] (agonist: MPLA […]), 1.03 ± 0.16. The IRF reporter turned out to be 0.736 ± 0.026 in assay [2] (agonist: 3'3'-cGAMP 10 ug/mL), 1.34 ± 0.2 in assay [2] (agonist: LPS 0.1 ug/mL) and 1.2 ± 0.12 in assay [2] (agonist: MPLA […]). Further, in assay [3], the viability score was 0.986 (active).

The values above are taken from the supplement of paper PMC10646978.
